Assay results as given in the supplement of paper PMC6607015.
Where a name gives a salt, the structure may show the parent alone.

Columns and labels:
Settings in all cases: compound concentration in added solution (µM; 5 µl added to 20 µl cells): 10; 18 h
A431 [1] = experiment: LBPA endosome anti-LBPA integrated intensity (sum per cell), Z-score; higher = more LBPA staining
Summary of the method: (§1)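 Z-scores normalised in AcuityXpress are given for per-cell integrated LBPA or filipin intensity, measured whole-cell or within LBPA endosomes by MetaXpress segmentation. Cells (HeLa MZ or A431, 3,500 per well in 20 µl) were seeded onto 5 µl of 10 µM compound solution in duplicate 384-well imaging plates and fixed in 4% PFA after 18 h.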

HeLa MZ [2] = experiment: as above
Summary of the method: as §1

A431 [3] = experiment: whole-cell filipin (free cholesterol) integrated intensity, Z-score; higher = more cholesterol staining
Summary of the method: as §1

HeLa MZ [4] = experiment: as above
Summary of the method: as §1

A431 [5] = experiment: filipin (cholesterol) integrated intensity within LBPA endosomes, Z-score; higher = more cholesterol in LBPA endosomes
Summary of the method: as §1

HeLa MZ [6] = experiment: as above
Summary of the method: as §1

Row | Compound | LBPA endosome anti-LBPA integrated intensity (z-score) (A431 [1]) | LBPA endosome anti-LBPA integrated intensity (z-score) (HeLa MZ [2]) | whole-cell filipin (z-score) (A431 [3]) | whole-cell filipin (z-score) (HeLa MZ [4]) | filipin (z-score) (A431 [5]) | filipin (z-score) (HeLa MZ [6])
1 | O=C(NCNC(=O)NC1C(=O)NC(=O)N1CO)NC1C(=O)NC(=O)N1CO (stereo not drawn) [Imidurea] | -0.433 | 0.0233 | -0.35 | -0.63 | -0.459 | -0.511
2 | O=c1[nH]oc2c1CCNC2 [THIP Hydrochloride] | -0.526 | -1.24 | -0.151 | -1.07 | -0.413 | -0.582
3 | C#C[C@]1(O)CC[C@H]2[C@@H]3CCC4=CC(=O)CC[C@]4(C)[C@H]3CC[C@@]21C [Ethisterone] | -0.369 | -0.214 | -0.635 | -1.08 | -0.449 | -0.685
4 | NC(=O)C[S+]([O-])C(c1ccccc1)c1ccccc1 (stereo not drawn) [Modafinil] | -0.574 | -0.833 | -0.743 | -0.382 | -0.532 | -0.453
5 | COc1ccc(C(=O)N2CCCC2=O)cc1 [Aniracetam] | -0.475 | 0.124 | -0.904 | -0.402 | -0.562 | -0.3
6 | C[C@]12N[C@H](Cc3ccccc31)c1ccccc12 [Dizocilpine maleate] | -0.337 | 0.113 | -0.302 | -0.304 | -0.361 | -0.275
7 | N[C@@H]1C[C@H]1c1ccccc1 [Tranylcypromine hydrochloride] | -0.505 | -0.919 | -0.309 | -0.693 | -0.48 | -0.53
8 | CNC(=O)Oc1ccc2c(c1)[C@]1(C)CCN(C)[C@@H]1N2C [Eserine sulfate, physostigmine sulfate] | -0.59 | -0.404 | -0.783 | -0.229 | -0.479 | -0.36
9 | CCN(CC)C(C)C(=O)c1ccccc1 (stereo not drawn) [Amfepramone hydrochloride] | -0.552 | 0.252 | -0.82 | -0.758 | -0.654 | -0.615
10 | CCNC1(c2cccs2)CCCCC1=O (stereo not drawn) [Tiletamine hydrochloride] | -0.499 | -0.0498 | -0.0108 | -0.435 | -0.475 | -0.463
11 | CC(C)c1cccc(C(C)C)c1O [Propofol] | -0.483 | -0.0677 | -0.406 | -0.391 | -0.506 | -0.548
12 | CO[C@]12C[C@@H](COC(=O)c3cncc(Br)c3)CN(C)[C@@H]1Cc1cn(C)c3cccc2c13 [Nicergoline] | 3.54 | 1.32 | 3.37 | -0.0724 | 3.09 | 0.446
13 | O=c1[nH]c2ccccc2n1CCCN1CCC(n2c(=O)[nH]c3cc(Cl)ccc32)CC1 [Domperidone] | 2.25 | 1.92 | 2.16 | 2.38 | 2.09 | 2.01
14 | CC[C@@H](C(N)=O)N1CCCC1=O [Levetiracetam] | -0.634 | -1.5 | -0.363 | 0.0516 | -0.585 | -0.523
15 | O=[N+]([O-])O[C@H]1CO[C@H]2[C@@H]1OC[C@H]2O[N+](=O)[O-] [Isosorbide dinitrate] | -0.547 | -1 | -0.426 | -0.655 | -0.496 | -0.471
16 | CC(NC(C)(C)C)C(=O)c1cccc(Cl)c1 (stereo not drawn) [Bupropion hydrochloride] | -0.577 | -0.652 | -0.448 | -0.134 | -0.453 | -0.438
17 | c1ccc2nc(N3CCNCC3)ccc2c1 [Quipazine dimaleate salt] | -0.64 | 0.00535 | -0.594 | -0.241 | -0.575 | -0.45
18 | CC(=O)OCC(=O)[C@H]1CC[C@H]2[C@@H]3CC[C@H]4C[C@H](O)CC[C@]4(C)[C@H]3C(=O)C[C@]12C [Alfadolone acetate] | 0.719 | 1.43 | 0.996 | 0.815 | 0.478 | 0.736
19 | C1CCc2nnnn2CC1 [Pentylenetetrazole] | -0.641 | -1.19 | -0.85 | -0.876 | -0.452 | -0.614
20 | CC(N)C(O)c1ccccc1 (stereo not drawn) [Phenylpropanolamine hydrochloride] | -0.541 | -1.1 | -0.689 | -0.0866 | -0.502 | -0.451
21 | CCC1=C[C@H]2CN3CCc4c([nH]c5ccccc45)[C@](C(=O)OC)(C2)[C@H]13 [Catharanthine] | 0.776 | 1.57 | 1.16 | 0.581 | 0.958 | 0.861
22 | C#CCN(C)[C@H](C)Cc1ccccc1 [Selegiline hydrochloride] | -0.688 | -1.62 | -0.708 | -0.332 | -0.535 | -0.657
23 | CCC(C)C1O[C@]2(C=C[C@@H]1C)C[C@@H]1CC(C/C=C(\C)[C@@H](OC3C[C@H](OC)[C@@H](OC4C[C@H](OC)[C@@H](O)[C@H](C)O4)[C@H](C)O3)[C@@H](C)/C=C/C=C3\COC4[C@H](O)C(C)=CC(C(=O)O1)[C@]34O)O2 (stereo partly drawn) [Avermectin B1a] | -0.178 | 0.136 | -0.0649 | 0.727 | -0.285 | -0.0937
24 | O=C1CC[C@@]2(O)[C@H]3Cc4ccc(O)c5c4[C@@]2(CCN3CC2CC2)[C@H]1O5 [Naltrexone hydrochloride dihydrate] | -0.577 | -0.427 | -0.831 | -1 | -0.48 | -0.466

Row | Compound | LBPA endosome anti-LBPA integrated intensity (z-score) (A431 [1]) | LBPA endosome anti-LBPA integrated intensity (z-score) (HeLa MZ [2]) | whole-cell filipin (z-score) (A431 [3]) | whole-cell filipin (z-score) (HeLa MZ [4]) | filipin (z-score) (A431 [5]) | filipin (z-score) (HeLa MZ [6])
25 | NCC1(CC(=O)O)CCCCC1 [Gabapentin] | -0.54 | -0.377 | -0.349 | -0.476 | -0.52 | -0.627
26 | CN1[C@@H]2CC[C@H]1C[C@@H](OC(=O)C(CO)c1ccccc1)C2 (stereo partly drawn) [Atropine sulfate monohydrate] | -0.568 | -0.87 | -0.533 | -0.945 | -0.5 | -0.345
27 | C[C@@]12N[C@@H](Cc3ccccc31)c1ccccc12 [(-)-MK 801 hydrogen maleate] | -0.405 | 0.615 | -0.428 | -0.298 | -0.407 | -0.347
28 | CCC1(CC)C(=O)C=CNC1=O [Pyrithyldione] | -0.626 | -1.42 | -0.51 | -0.44 | -0.527 | -0.593
29 | NCCCNCCSP(=O)(O)O [Amifostine] | -0.621 | -1 | -0.901 | -0.742 | -0.572 | -0.603
30 | O=C(O)CCCc1ccc(N(CCCl)CCCl)cc1 [Chlorambucil] | -0.184 | 1.86 | 1.33 | 2.72 | -0.393 | -0.471
31 | CN1[C@@H]2C[C@@H](OC(=O)[C@H](CO)c3ccccc3)C[C@H]1[C@@H]1O[C@@H]12 [Scopolamine hydrochloride] | -0.422 | -0.0951 | -0.247 | 0.118 | -0.45 | -0.0653
32 | CCC1(C)CC(=O)NC(=O)C1 [Bemegride] | -0.67 | -1.05 | -0.832 | -0.492 | -0.547 | -0.434
33 | NCC(O)c1ccc(O)cc1 (racemic) [(+,-)-Octopamine hydrochloride] | -0.262 | 0.0629 | -0.464 | -0.485 | -0.407 | -0.291
34 | CC(C)C[C@H]1C(=O)N2CCC[C@H]2[C@]2(O)O[C@](NC(=O)[C@@H]3C=C4c5cccc6[nH]c(Br)c(c56)C[C@H]4N(C)C3)(C(C)C)C(=O)N12 [Bromocryptine mesylate] | 0.99 | 2.32 | 1.54 | 0.742 | 0.487 | 0.695
35 | CN1C(=O)CCS(=O)(=O)C1c1ccc(Cl)cc1 (stereo not drawn) [Chlormezanone] | -0.579 | -0.715 | -0.534 | 0.0972 | -0.511 | -0.314
36 | CC[N+]1(C)CCCC(OC(=O)C(O)(c2ccccc2)c2ccccc2)C1 (stereo not drawn) [Pipenzolate bromide] | -0.28 | 0.585 | -0.135 | 0.198 | -0.297 | -0.211
37 | CCC1(c2cccc(O)c2)CCCCN(C)C1 (stereo not drawn) [Meptazinol hydrochloride] | -0.527 | -0.173 | 0.166 | -0.306 | -0.402 | -0.0124
38 | CCOC(=O)c1cncn1[C@H](C)c1ccccc1 [Etomidate] | -0.611 | -1.14 | -0.618 | -0.784 | -0.487 | -0.672
39 | C[C@]12CC[C@H](O)C[C@@H]1CC[C@@H]1[C@@H]2CC[C@]2(C)C(=O)CC[C@@H]12 [Epiandrosterone] | 1.56 | 0.767 | 2.3 | 2.67 | 2.15 | 1.85
40 | C=CCN1CC[C@]23c4c5ccc(O)c4O[C@H]2C(=O)CC[C@@]3(O)[C@H]1C5 [Naloxone hydrochloride] | -0.497 | -0.128 | -0.72 | -1.07 | -0.454 | -0.503
41 | CN(C)C(=O)Oc1cccc([N+](C)(C)C)c1 [Neostigmine bromide] | -0.478 | -0.496 | -0.63 | -0.608 | -0.499 | -0.715
42 | C(#CCN1CCCC1)CN1CCCC1 [Tremorine dihydrochloride] | -0.282 | 0.485 | -0.922 | -0.198 | -0.368 | 0.452
43 | O=c1[nH]c2ccccc2n1C1CCN(CCCC(c2ccc(F)cc2)c2ccc(F)cc2)CC1 [Pimozide] | 0.798 | 0.814 | 0.271 | -0.393 | 0.65 | 0.34
44 | CC(C)(C)NCC(O)c1ccccc1Cl (stereo not drawn) [Tulobuterol] | -0.101 | 1.38 | 0.203 | 0.36 | -0.334 | -0.0322
45 | CC(=O)O[C@H]1CC[C@@]2(C)C(=CC[C@@H]3[C@@H]2CC[C@]2(C)C(=O)CC[C@@H]32)C1 [Dehydroisoandosterone 3-acetate] | -0.242 | -0.00203 | 0.0526 | 0.0333 | -0.136 | -0.214
46 | CN[C@@H]1[C@@H](O)[C@@H](O[C@@H]2[C@@H](O)[C@H](O[C@H]3O[C@H](CN)CC[C@H]3N)[C@@H](N)C[C@H]2N)OC[C@]1(C)O.CN[C@@H]1[C@@H](O)[C@@H](O[C@@H]2[C@@H](O)[C@H](O[C@H]3O[C@H]([C@@H](C)N)CC[C@H]3N)[C@@H](N)C[C@H]2N)OC[C@]1(C)O.CN[C@@H]1[C@@H](O)[C@@H](O[C@@H]2[C@@H](O)[C@H](O[C@H]3O[C@H]([C@@H](C)NC)CC[C@H]3N)[C@@H](N)C[C@H]2N)OC[C@]1(C)O [Gentamicine sulfate] | -0.58 | -1.17 | -1.14 | -0.98 | -0.535 | -0.682
47 | COc1cccc(C2(O)CCCCC2CN(C)C)c1 (stereo not drawn) [Tramadol hydrochloride] | -0.437 | 0.543 | -0.062 | -0.487 | -0.403 | -0.176
48 | CCC1(c2ccc(N)cc2)CCC(=O)NC1=O (stereo not drawn) [Glutethimide, para-amino] | -0.66 | -1.41 | -1.07 | -1 | -0.544 | -0.691
